Compound activity: PubChem, National Center for Advancing Translational Sciences (NCATS)
Rows were chosen to be rich in hits. Some 7.3% of all compounds tested hit in one or more screens of this group.
RORg inh = inhibitors of mouse ROR gamma transcriptional activity. P51450. AID 2551. Drosophila S2 Gal4-RORgamma UAS-luciferase reporter, 20 h. Potency, µM (titrated, usually from 53.6 µM), usual class: inhibitors. actives 5.4% (n = 310,000); further: nearly all actives have a fitted effect of over 60% in size
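Stable Schneider cell line, Gal4 DNA-binding domain fused to ROR gamma, UAS-luciferase. Cmpd 1 hr RT → CuSO4 700 uM final → 20 hr RT → luciferase reagent 10 min → luminescence.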
VP16 counter = counter-screen for ROR gamma inhibitors: Gal4-VP16 reporter. AID 2546. actives 3.5% (n = 310,000). Drosophila S2 Gal4-VP16 UAS-luciferase, luminescence, 20 h. Potency, µM (series often up to 53.6 µM), hits mostly inhibitors;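 further: Gal4-VP16 expression switched on by copper sulfate through the metallothionein promoter; nearly all actives have a fitted effect of over 50% in size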
Tau FP inhib = blocks human tau fibril formation measured by polarization; P10636; K18 P301L tau heparin fibrillization, Alexa594 FP, 6 h; Potency, µM (titrated, usually from 57.7 µM), most hits filed as inhibitors; actives 0.39% (n = 280,000); AID 1468; further: nearly all actives have a fitted effect of over 55% in size
Target sequence (P10636 561-689 P618L limits assumed): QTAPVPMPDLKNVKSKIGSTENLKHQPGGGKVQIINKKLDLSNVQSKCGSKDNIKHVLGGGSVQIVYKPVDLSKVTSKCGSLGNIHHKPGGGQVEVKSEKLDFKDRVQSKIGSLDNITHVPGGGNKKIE
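Compound effects on tau fibrillization are measured by Alexa 594 fluorescence polarization (ex 555, em 632 nm). K18 P301L tau is used at 15 uM with 0.24 uM labeled tracer, and 20 uM heparin induces aggregation over 6 hr at 37 C.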
Tau fluor counter = counter-screen for tau fibril formation inhibitors; Potency, µM (highest dose often 57.7 µM); actives 0.93% (n = 280,000); tau K18 P301L Alexa594 fluorescence, heparin fibrillization; AID 1463; further: nearly all actives have a fitted effect of over 55% in size
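Human tau K18 P301L (15 uM unlabeled, 0.24 uM Alexa 594-labeled) in 100 mM sodium acetate pH 7 with 20 uM heparin, 6 hr at 37 C. ThT 30 uM added, 1 hr ambient; Alexa 594 FP and total fluorescence read at 555/632 nm.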
Tau fibril ThT = inhibitors of human tau fibril formation, thioflavin T binding; P10636; recombinant tau K18 P301L (four-repeat tau fragment), heparin-induced fibrillization, ThT fluorescence; Potency, µM (highest dose often 57.4 µM), hits mostly inhibitors; actives 2.1% (n = 270,000); further: nearly all actives have a fitted effect of over 55% in size
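Recombinant human tau K18 fragment […] carrying P301L, 15 uM unlabeled plus 0.24 uM Alexa 594-labeled, was fibrillized with 20 uM heparin in 100 mM sodium acetate pH 7 for 6 hr at 37 C; 30 uM ThT fluorescence read after 1 hr.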
Large screens that a line does not name were inactive. The call rests on the fitted dose curve; in most records, active means well fitted curve in the direction sought with a large enough effect; inconclusive means small, poorly fitted or top-dose-only effect, or another doubt; inactive means no such curve, though single readings can be large; an effect the other way counts as inactive or inconclusive.

Cc1ccc(-c2nnc(Nc3ccccc3)o2)cc1	RORg inh 5µM, VP16 counter 14µM
Brc1ccc(-c2csc(NNC3=NCCCCC3)n2)cc1	RORg inh 7.08µM, VP16 counter 14.1µM, Tau fluor counter inconclusive, Tau fibril ThT inconclusive
Cc1cc(N2CCOCC2)nc2ccc(NC(=S)N3CCN(c4ccccc4)CC3)cc12	RORg inh inconclusive, Tau fibril ThT inconclusive
CCCc1cc(=O)oc2c3c(ccc12)OCN(Cc1ccccc1OC)C3	none (no result: RORg inh, VP16 counter)
c1ccc(-c2csc3ncnc(NCC4COc5ccccc5O4)c23)cc1 (centres undefined)	RORg inh 7.08µM, VP16 counter 0.891µM
Cc1ccc(CCC(=O)Nc2ncc(Cc3cccc(Cl)c3Cl)s2)o1	RORg inh 35.5µM, VP16 counter inconclusive
COc1cc(/C=N/NC(=O)c2ccncc2)cc(OC)c1OC	none (no result: Tau FP inhib, Tau fluor counter, Tau fibril ThT)
COc1ccc(Cc2nnc(NC(=O)Nc3ccccc3F)s2)cc1OC	none (no result: Tau FP inhib, Tau fluor counter, Tau fibril ThT)
Cc1cc(N2CCCC2)ccc1/C=N/n1cnnc1	Tau fibril ThT 7.08µM
C/C(=N\NC(=O)C(c1ccccc1)c1ccccc1)c1ccc(O)cc1	none (no result: Tau FP inhib, Tau fluor counter, Tau fibril ThT)
CCOc1ccc(/C(CCC(=O)O)=N/NC(=S)NC(C)C)cc1	RORg inh 11.2µM, VP16 counter inconclusive
COC(=O)N[C@@H](CCc1ccccc1)[C@]1(C(=O)OC)CCCC1=O	none
O=C1NC(=Nc2cccc(O)c2)S/C1=C\c1cccc([N+](=O)[O-])c1	RORg inh inconclusive (no result: Tau FP inhib, Tau fluor counter, Tau fibril ThT)
COc1cc(C)c(CN2CCN(C(C)C(=O)NC(C)c3ccccc3)CC2)cc1OC (centres undefined)	none (no result: Tau FP inhib, Tau fluor counter, Tau fibril ThT)
Cc1ccccc1C(=O)Nc1ccc(OCc2cc(=O)n3cccc(C)c3n2)cc1	none (no result: RORg inh, VP16 counter)
C/C(=N\NC(=O)c1cccs1)C(C)(C)C	RORg inh 13µM, VP16 counter inconclusive
Cc1cc(C)n(-c2nc(N(c3ccccc3)c3ccccc3)nc(-n3nc(C)cc3C)n2)n1	RORg inh 5.6µM, VP16 counter 5.6µM, Tau FP inhib inconclusive, Tau fibril ThT 20µM
COC(=O)/C=C/c1ccc2c(c1)OCO2	none
Cc1ccc(-c2nc(CS(=O)CC(=O)NCc3ccc(F)cc3)c(C)o2)cc1 (centres undefined)	RORg inh 11µM (no result: Tau FP inhib, Tau fluor counter, Tau fibril ThT)
C=CCOC(=O)C1=C(C)N=c2s/c(=C3\C(=O)N(CC(=O)O)c4ccccc43)c(=O)n2C1c1ccc(OC)cc1 (centres undefined)	Tau FP inhib inconclusive, Tau fibril ThT 4µM
Cc1onc(-c2ccccc2)c1C(=O)Oc1cccnc1	RORg inh 7.9µM
CCOc1cc(/C=C/c2ccc3cccc([N+](=O)[O-])c3n2)cc(Cl)c1O	RORg inh inconclusive, Tau fluor counter inconclusive, Tau fibril ThT inconclusive
COc1ccc(N=Nc2n(C)c3ccccc3[n+]2C)cc1	RORg inh 1.12µM, VP16 counter 2µM, Tau FP inhib inconclusive, Tau fluor counter inconclusive, Tau fibril ThT 3.16µM
C/C(=N\NC(=O)c1cccs1)c1ccc(C(=O)O)s1	none (no result: Tau FP inhib, Tau fluor counter, Tau fibril ThT)
CC(/C=N/n1c(-c2ccncc2)n[nH]c1=S)=C\c1ccco1	none (no result: Tau fibril ThT)
COc1cccc(C2C3=C(Nc4[nH]n(-c5ccccc5)c(=O)c42)c2ccccc2C3=O)c1 (centres undefined)	RORg inh inconclusive, Tau fluor counter inconclusive, Tau fibril ThT 5µM
Clc1ccc(CNc2ccc(CNc3ncn[nH]3)cc2)c(Cl)c1	RORg inh inconclusive, VP16 counter 13µM, Tau FP inhib inconclusive, Tau fluor counter inconclusive, Tau fibril ThT inconclusive
CCN1CCN(c2c(/C=C3\SC(=S)N(Cc4ccco4)C3=O)c(C)c(C#N)c(=O)n2C)CC1	RORg inh 7.08µM, VP16 counter inconclusive, Tau fluor counter inconclusive (no result: Tau fibril ThT)
CCOc1ccccc1NC(=O)NCc1noc2ccc(C)cc12	Tau fluor counter inconclusive (no result: RORg inh, VP16 counter)
